Data on 38 molecules can be found in PubChem BioAssay (NCI).

This is part of a sample that, as a whole, favours compounds with a hit. Of some 79,000 tested, about 15% had one in any assay. Values without a mark were called inactive. Active and inactive are the calls of the source. Rule as the data show it: active = growth inhibition above about 70%; inactive = the rest.

A short description of assay [1]: NCI Yeast Anticancer Drug Screen. Data for the rad50 strain (AID 155).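 Also: 0% = growth of vehicle-only cultures of the same strain.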 Conditions: S. cerevisiae rad50 strain growth inhibition; at 50.0 µM; hits give high values. In a few lines: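 Compounds were tested on a yeast strain with an engineered DNA damage repair alteration; the reported value is growth inhibition normalised to vehicle treatment.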
A short description of assay [2]: NCI Yeast Anticancer Drug Screen. Data for the mec2-1 strain (AID 157). The note with it: S. cerevisiae mec2-1 strain, at 50.0 µM, hits give high values. The procedure, abridged: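 Test agents were screened against the mec2-1 yeast strain, with defined DNA repair or cell cycle alteration. Growth was scored as inhibition against vehicle-only controls.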
Assay [3] is described as follows: NCI Yeast Anticancer Drug Screen. Data for the sgs1 mgt1 strain (AID 161).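 Also: 0% = growth of cultures given vehicle only.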 The note with it: S. cerevisiae sgs1 mgt1 strain, at 50.0 µM, hits give high values. The procedure, abridged:
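Test agents were incubated with a DNA-repair-mutant yeast strain. Growth was then read and compared against vehicle-treated controls.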

Assay [4] is described as follows: NCI Yeast Anticancer Drug Screen. Data for the cln2 rad14 strain (AID 165).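 Also: 0% = growth equal to vehicle treated cultures.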 Conditions: S. cerevisiae cln2 rad14 strain, at 50.0 µM, hits give high values. The procedure, abridged: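 Growth of compound-exposed yeast (cln2 rad14 genotype) measured and expressed as inhibition relative to vehicle.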
Assay [5] is described as follows: NCI Yeast Anticancer Drug Screen. Data for the bub3 strain (AID 167). The note with it: S. cerevisiae bub3 mutant strain, at 50.0 µM, hits give high values. In a few lines:
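Growth of a checkpoint-deficient yeast mutant is measured after compound exposure. Values represent inhibition relative to vehicle.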

Assay [6] is described as follows: NCI Yeast Anticancer Drug Screen. Data for the mlh1 rad18 strain (AID 175). The note with it: S. cerevisiae mlh1 rad18 strain growth inhibition; at 50.0 µM; hits give high values. The procedure, abridged:
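In this whole-cell yeast screen, a strain with altered DNA damage repair is challenged with compound, and its growth is measured against matched vehicle-treated controls.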

Consider `CN1CCNCC1`, for which the growth inhibition in assay [1] was 11.1%; in assay [2] it was -6.55%; in assay [3], -10.5%; in assay [4], -18.4%; in assay [5], 11.5%; in assay [6], 5.75%.

As to `CNC(=O)O/N=C(\CN=[N+]=[N-])C(C)(C)C`, the growth inhibition was 4.6% in assay [1]; 3.55% in assay [2]; -1.4% in assay [3]; 0% in assay [4]; -19.6% in assay [5]; -20.5% in assay [6].

Regarding `CC(NC(=O)c1c(O)[nH]c(=S)[nH]c1=O)c1ccc([N+](=O)[O-])cc1` (stereo not drawn), the growth inhibition is 17.9% in assay [1]; 13.8% in assay [2]; 35.8% in assay [3]; 19.4% in assay [4]; 12.1% in assay [5]; 14.6% in assay [6].

Take `O=C(C(F)(F)Cl)C(F)(F)Cl`: the growth inhibition in assay [1] is 13.8%; in assay [2], -14.9%; in assay [3], 6.85%; in assay [4], 15.6%; in assay [5] it was -15.2%; in assay [6], 24.3%.

Consider `C=CCn1nnnc1N`, for which the growth inhibition is -4.3% in assay [1]; -16.8% in assay [2]; -5.55% in assay [3]; -37.9% in assay [4]; 3.1% in assay [5]; -6.2% in assay [6].

As to `Clc1ccc([C@H]2N[C@@H]2c2ccccn2)cc1`, the growth inhibition in assay [1] is 11.2%; in assay [2] it was 16.1%; in assay [3], 13.7%; in assay [4] it was -8.45%; in assay [5], 9.15%; in assay [6], -5.55%.

For `O=C(CBr)OCCOC(=O)CBr`, the growth inhibition was 0.55% in assay [1]; 18.4% in assay [2]; -8.5% in assay [3]; 14.4% in assay [4]; 28.5% in assay [5]; -3.95% in assay [6].

Turning to `NC(=O)Nc1ccc([As](O)O)cc1`, the growth inhibition in assay [1] is 11.3%; in assay [2], -2.4%; in assay [3], -0.45%; in assay [4], 11.8%; in assay [5], -20%; in assay [6], 15%.

On to `ClCCN(CCCl)c1ccc(C=Nc2ccccc2)cc1`, for which the growth inhibition in assay [1] was 34.5%; in assay [2] it was 21.1%; in assay [3], 59.6%; in assay [4], 12.2%; in assay [5], 2%; in assay [6], 28.6%.

For `OC(Cc1ccccn1)C(Cl)(Cl)Cl` (stereo not drawn), the growth inhibition in assay [1] is -10.2%; in assay [2], -13.5%; in assay [3], -1.7%; in assay [4] it was -15.6%; in assay [5] it was 4.35%; in assay [6] it was 3.9%.

Consider `CC(C)(C)C1=C(Br)C(Br)(C(C)(C)C)OP1(=O)c1ccccc1` (stereo not drawn), for which the growth inhibition in assay [1] was 7.9%; in assay [2], 8.55%; in assay [3], -22.9%; in assay [4], 5.75%; in assay [5] it was -5%; in assay [6], -27.5%.

Consider `O=C1c2ccccc2C(=O)N1N1CC1c1ccccc1` (stereo not drawn), for which the growth inhibition is -8.2% in assay [1]; -36.1% in assay [2]; 8.1% in assay [3]; 18.2% in assay [4]; 6.5% in assay [5]; -1% in assay [6].

For the molecule `NC(=O)Nc1cc(NC(N)=O)cc(N(CCCl)CCCl)c1`, the growth inhibition in assay [1] was -7%; in assay [2], -19.7%; in assay [3], -20.1%; in assay [4], -7.15%; in assay [5], -15.7%; in assay [6] it was -24.1%.

As for `Cc1ccc(N2CCNCC2C)cc1` (stereo not drawn), the growth inhibition in assay [1] is 6.15%; in assay [2], -13.2%; in assay [3] it was -4.6%; in assay [4], 8.95%; in assay [5], -9.25%; in assay [6], 11.2%.

As to `CCC(/C=N/N=C(N)N)=N\N=C(N)N`, the growth inhibition in assay [1] was 8.4%; in assay [2] it was -2.6%; in assay [3] it was -0.75%; in assay [4], -18.4%; in assay [5], 19.9%; in assay [6], -10.3%.

Consider `C(=NCCN=CC1CCCC[N-]1)C1CCCC[N-]1.[Cu+2].[O-][Cl+3]([O-])([O-])O` (stereo not drawn), for which the growth inhibition in assay [1] is 79.8% (active); in assay [2], 71% (active); in assay [3], 44.5%; in assay [4] it was 90% (active); in assay [5], 69.5%; in assay [6], 82.7% (active).

As to `CN1[C@@H](CC(=O)c2ccccc2)CCC[C@H]1CC(=O)c1ccccc1`, the growth inhibition in assay [1] is 21.2%; in assay [2], 5.4%; in assay [3], 42.5%; in assay [4] it was 37.3%; in assay [5] it was 28.2%; in assay [6], 1.25%.

As to `CCC(C)C(=O)OC1CC2(C)C(c3ccoc3)OC(=O)CC23OC2(C)OC34C(OC(=O)C(C)C)C3(O)C(OC(=O)C5(C)OC5C)C5(C)CC3(O)C(C)(C5CC(=O)OC)C14O2` (stereo not drawn), the growth inhibition in assay [1] was 24.4%; in assay [2], 19.1%; in assay [3], 9.3%; in assay [4], 26.9%; in assay [5], 13.1%; in assay [6], -24.3%.

Turning to `O=[N+]([O-])c1ccc2c(c1)[O][Sn]([I])([I])[O]2`, the growth inhibition in assay [1] is -6%; in assay [2], -3.95%; in assay [3], 8.8%; in assay [4] it was 6.7%; in assay [5], 1.95%; in assay [6] it was -3.9%.

Consider `CN(C)C1C(=O)C(C(=O)NP(=O)(NCCCO)N(CCCl)CCCl)=C(O)C2(O)C(=O)C3=C(O)c4c(O)cccc4C(C)(O)C3CC12` (stereo not drawn), for which the growth inhibition in assay [1] was 27.6%; in assay [2] it was 20.1%; in assay [3], 21.9%; in assay [4] it was 15.3%; in assay [5] it was 25.6%; in assay [6], 6.9%.

As for `CCOP(=O)(OCC)O/N=C(/CC)c1ccccc1`, the growth inhibition in assay [1] is 5.35%; in assay [2] it was -8.75%; in assay [3], 11.4%; in assay [4], -13.4%; in assay [5], -1.55%; in assay [6] it was -12.1%.

For `Cc1cn([C@H]2CC3C(CON3C)O2)c(=O)[nH]c1=O` (stereo partly drawn), the growth inhibition was 3.3% in assay [1]; 7.55% in assay [2]; 1.15% in assay [3]; -3.55% in assay [4]; -8.55% in assay [5]; -37.4% in assay [6].

Regarding `Cl.[O-]c1cccc2cccnc12.[O-]c1cccc2cccnc12.[O-]c1cccc2cccnc12.[O-]c1cccc2cccnc12.[Ti+4]`, the growth inhibition in assay [1] is 89.8% (active); in assay [2], 92.8% (active); in assay [3], 92.8% (active); in assay [4], 91.3% (active); in assay [5] it was 92% (active); in assay [6] it was 84.6% (active).

`S=C(N=Nc1ccccc1)NNc1ccccc1.[Zn+2]`: the growth inhibition is 28.1% in assay [1]; -9.35% in assay [2]; 19.4% in assay [3]; 12.3% in assay [4]; 36% in assay [5]; 12.3% in assay [6].

As for `CCCCCC(C)C1C(=O)NC(=O)NC1=O` (stereo not drawn), the growth inhibition was 6.4% in assay [1]; 12.9% in assay [2]; 2.65% in assay [3]; 5.7% in assay [4]; 7.8% in assay [5]; -6% in assay [6].

As for `CN1C(=O)c2ccccc2NC(=O)C12O[C@@H]2c1ccccc1` (stereo partly drawn), the growth inhibition in assay [1] was 0.05%; in assay [2], -19.7%; in assay [3], -4.95%; in assay [4] it was 14.3%; in assay [5], -9.7%; in assay [6], -16.9%.

For `CC1=C2C(=O)C(C)(C)C=C2C(=O)[C@](C)(O)C12CC2`, the growth inhibition in assay [1] was 66.4%; in assay [2], 47.1%; in assay [3], 68%; in assay [4] it was 55.2%; in assay [5] it was -5.95%; in assay [6] it was 5.4%.

In the case of `NC(Cc1ccc(O)c(F)c1)C(=O)O` (stereo not drawn), the growth inhibition was -37.1% in assay [1]; -40.4% in assay [2]; -41.2% in assay [3]; -2.75% in assay [4]; -51.9% in assay [5]; -14.3% in assay [6].

As for `O=C(O)CCc1ccc(NP(=O)(Oc2ccccc2)N(CCCl)CCCl)cc1` (stereo not drawn), the growth inhibition is 8.05% in assay [1]; 6.65% in assay [2]; 15.1% in assay [3]; 14.7% in assay [4]; 2.3% in assay [5]; -20.2% in assay [6].

Consider `COC(=O)CCc1ccc(NP(=O)(Oc2ccccc2)N(CCCl)CCCl)cc1` (stereo not drawn), for which the growth inhibition in assay [1] is 13.3%; in assay [2] it was 20.2%; in assay [3], 23.4%; in assay [4], 35.8%; in assay [5] it was 12.2%; in assay [6] it was -8.55%.

Turning to `COc1ccc(C=C(C#N)C#N)cc1OC`, the growth inhibition in assay [1] was -2.8%; in assay [2] it was -8.15%; in assay [3], -1.95%; in assay [4] it was -24.2%; in assay [5], -1.3%; in assay [6], -0.25%.

For the molecule `O=[N+]([O-])NC1=NCCN1CCCl`, the growth inhibition in assay [1] was -17.2%; in assay [2], -13.6%; in assay [3] it was -4.6%; in assay [4] it was -25.1%; in assay [5], -12.6%; in assay [6] it was 9.15%.

Turning to `C1CCN2CC3CONC3C2C1` (stereo not drawn), the growth inhibition in assay [1] is -11.3%; in assay [2] it was -7.5%; in assay [3], 2.05%; in assay [4], 13.7%; in assay [5], -6.2%; in assay [6] it was -3.05%.

With `COC12c3ccccc3-c3ccccc3C1[C@@H](C(=O)O)[C@H]2C(=O)O` (stereo partly drawn), the growth inhibition in assay [1] is 11.2%; in assay [2], 1.6%; in assay [3] it was -11.6%; in assay [4], -14%; in assay [5], -24.4%; in assay [6] it was -10.3%.

On to `C[C@]12CC[C@H]3[C@@H](CCC4=CC(=O)CC[C@@]43C)[C@]1(O)CC[C@]2(O)C(=O)CO`, for which the growth inhibition is 11.2% in assay [1]; -12.6% in assay [2]; -30.4% in assay [3]; -2.05% in assay [4]; -17.3% in assay [5]; -9.1% in assay [6].

For the molecule `COc1ccc(CC(C)NO)cc1` (stereo not drawn), the growth inhibition in assay [1] is -16.2%; in assay [2] it was 8.8%; in assay [3], -11.9%; in assay [4], 11.7%; in assay [5] it was 2.35%; in assay [6], -32.5%.

Regarding `ClCCN(CCCl)CC(Cl)COc1cccc2ccccc12` (stereo not drawn), the growth inhibition in assay [1] is 12.2%; in assay [2] it was 11.6%; in assay [3], 31.5%; in assay [4] it was -1.6%; in assay [5], 25.2%; in assay [6] it was 30.4%.

On to `Cc1cc(N(CCCl)CCCl)ccc1C1N(Cc2ccc(N(CCCl)CCCl)cc2)CCCN1Cc1ccc(N(CCCl)CCCl)cc1`, for which the growth inhibition is 0.8% in assay [1]; 7.8% in assay [2]; -6.2% in assay [3]; -5.1% in assay [4]; -1.35% in assay [5]; 25% in assay [6].
